# Measurements: publication PMC7862700, “An all-to-all approach to the identification of sequence-specific readers for epigenetic DNA modifications on cytosine”
# Key:
# Assay in all cases: DAPPL (digital affinity profiling via proximity ligation, sequencing); 10 mM Tris-HCl pH 7.5, 50 mM NaCl, 1 mM DTT, 4% glycerol, room temperature, 30 min; GST-TFs on glutathione beads, 16-mer random dsDNA library, 0.1% formaldehyde crosslink after washing; high values mean tight binding
# FLI1 = molecular target: T1, FLI1 (Homo sapiens, UniProt Q01543 1-452); conditions: protein: recombinant; tags: N-terminal GST; dsDNA, one strand shown
# T1 sequence: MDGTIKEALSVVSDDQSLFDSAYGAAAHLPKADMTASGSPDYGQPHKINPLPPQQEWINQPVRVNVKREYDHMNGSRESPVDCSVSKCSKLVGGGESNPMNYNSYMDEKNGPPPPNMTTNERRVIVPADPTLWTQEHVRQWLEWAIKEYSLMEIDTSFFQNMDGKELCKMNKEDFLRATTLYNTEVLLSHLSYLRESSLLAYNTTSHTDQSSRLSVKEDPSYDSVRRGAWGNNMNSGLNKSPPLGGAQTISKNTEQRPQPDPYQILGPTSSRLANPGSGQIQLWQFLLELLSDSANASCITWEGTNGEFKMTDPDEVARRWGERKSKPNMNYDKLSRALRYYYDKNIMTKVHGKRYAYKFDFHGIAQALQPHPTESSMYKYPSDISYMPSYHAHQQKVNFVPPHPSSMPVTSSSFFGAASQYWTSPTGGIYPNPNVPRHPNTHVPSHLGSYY
# Outline: (§1)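 Human transcription factors fused to GST were expressed in yeast, captured on glutathione beads, given DNA barcodes and pooled with a GST-only negative control. Pools were incubated with 200 nmole of a 16-mer random double-stranded DNA library in Tris/NaCl/DTT/glycerol buffer at room temperature for 30 min. They were then washed, crosslinked with 0.1% formaldehyde, proximity-ligated (BsaI/T4 ligase, 1 h, 37 °C), PCR-amplified and sequenced on an Illumina NextSeq500. Binding signal is each 6-mer's read frequency for a factor divided by its frequency for the GST control.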
# ELK1 = molecular target: T2, ELK1 (Homo sapiens, UniProt P19419 1-428); conditions: protein: recombinant; tags: N-terminal GST; dsDNA, one strand shown
# T2 sequence: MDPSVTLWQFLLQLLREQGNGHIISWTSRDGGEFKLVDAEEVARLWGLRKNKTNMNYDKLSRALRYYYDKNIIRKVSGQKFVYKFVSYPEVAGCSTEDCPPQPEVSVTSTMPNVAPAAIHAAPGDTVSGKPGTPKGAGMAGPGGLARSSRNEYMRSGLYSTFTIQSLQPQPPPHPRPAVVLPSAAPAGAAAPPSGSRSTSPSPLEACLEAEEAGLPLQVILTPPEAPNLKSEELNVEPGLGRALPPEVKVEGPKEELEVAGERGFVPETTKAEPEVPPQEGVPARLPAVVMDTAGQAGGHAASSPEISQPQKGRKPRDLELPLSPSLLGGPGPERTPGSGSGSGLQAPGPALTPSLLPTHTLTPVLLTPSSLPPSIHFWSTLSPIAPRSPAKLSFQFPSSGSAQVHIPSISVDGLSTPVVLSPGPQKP
# Outline: as §1
# GABPA = molecular target: T3, GABPA (Homo sapiens, UniProt Q06546 1-454); conditions: protein: recombinant; tags: N-terminal GST; dsDNA, one strand shown
# T3 sequence: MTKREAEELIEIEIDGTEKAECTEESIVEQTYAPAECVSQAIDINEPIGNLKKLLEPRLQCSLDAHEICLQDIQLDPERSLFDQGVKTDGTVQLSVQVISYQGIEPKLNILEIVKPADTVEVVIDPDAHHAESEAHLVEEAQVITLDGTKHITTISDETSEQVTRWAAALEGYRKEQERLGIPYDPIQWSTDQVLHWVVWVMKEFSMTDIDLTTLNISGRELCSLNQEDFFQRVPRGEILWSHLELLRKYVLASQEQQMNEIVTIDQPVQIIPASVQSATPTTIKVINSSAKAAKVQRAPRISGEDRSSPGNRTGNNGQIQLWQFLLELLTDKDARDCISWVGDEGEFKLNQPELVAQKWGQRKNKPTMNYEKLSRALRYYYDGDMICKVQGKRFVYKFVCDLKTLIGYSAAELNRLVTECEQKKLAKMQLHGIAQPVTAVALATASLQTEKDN
# Outline: as §1
# ERG = molecular target: T4, ERG (Homo sapiens, UniProt P11308 1-479); conditions: protein: recombinant; tags: N-terminal GST; dsDNA, one strand shown
# T4 sequence: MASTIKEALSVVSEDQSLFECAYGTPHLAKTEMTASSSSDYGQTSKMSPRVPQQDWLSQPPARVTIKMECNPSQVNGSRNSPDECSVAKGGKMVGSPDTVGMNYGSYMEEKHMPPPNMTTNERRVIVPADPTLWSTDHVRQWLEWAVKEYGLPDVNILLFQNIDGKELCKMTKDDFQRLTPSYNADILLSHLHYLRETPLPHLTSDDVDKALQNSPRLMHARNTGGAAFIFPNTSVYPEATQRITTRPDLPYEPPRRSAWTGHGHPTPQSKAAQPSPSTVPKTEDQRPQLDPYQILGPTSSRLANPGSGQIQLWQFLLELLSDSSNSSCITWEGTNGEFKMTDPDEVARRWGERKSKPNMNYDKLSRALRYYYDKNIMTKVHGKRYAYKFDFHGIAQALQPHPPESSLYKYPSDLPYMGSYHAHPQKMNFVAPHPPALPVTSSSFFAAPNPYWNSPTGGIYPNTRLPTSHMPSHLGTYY
# Outline: as §1
# ELF1 = ELF1 (Homo sapiens, UniProt P32519 1-619); conditions: protein: recombinant; tags: N-terminal GST; dsDNA, one strand shown
# Chain of ELF1 (P32519 whole entry): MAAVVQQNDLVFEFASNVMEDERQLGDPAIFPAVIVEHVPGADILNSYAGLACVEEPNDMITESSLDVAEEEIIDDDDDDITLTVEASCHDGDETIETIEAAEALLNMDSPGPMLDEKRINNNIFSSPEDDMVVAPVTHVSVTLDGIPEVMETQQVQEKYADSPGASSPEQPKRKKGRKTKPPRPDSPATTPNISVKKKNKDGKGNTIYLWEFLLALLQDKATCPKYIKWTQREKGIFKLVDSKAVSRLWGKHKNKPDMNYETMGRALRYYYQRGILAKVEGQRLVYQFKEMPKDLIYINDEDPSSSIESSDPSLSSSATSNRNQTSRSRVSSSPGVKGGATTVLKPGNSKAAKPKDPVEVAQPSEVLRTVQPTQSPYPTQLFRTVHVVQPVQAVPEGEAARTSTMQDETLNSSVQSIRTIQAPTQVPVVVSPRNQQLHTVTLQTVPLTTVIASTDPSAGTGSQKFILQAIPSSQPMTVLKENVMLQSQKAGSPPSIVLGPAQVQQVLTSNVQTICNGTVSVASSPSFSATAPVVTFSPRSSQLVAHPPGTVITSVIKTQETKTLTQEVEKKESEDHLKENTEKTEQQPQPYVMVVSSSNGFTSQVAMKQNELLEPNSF
# Outline: as §1
# EHF = molecular target: T5, EHF (Homo sapiens, UniProt Q9NZC4 1-300); conditions: protein: recombinant; tags: N-terminal GST; dsDNA, one strand shown
# T5 sequence: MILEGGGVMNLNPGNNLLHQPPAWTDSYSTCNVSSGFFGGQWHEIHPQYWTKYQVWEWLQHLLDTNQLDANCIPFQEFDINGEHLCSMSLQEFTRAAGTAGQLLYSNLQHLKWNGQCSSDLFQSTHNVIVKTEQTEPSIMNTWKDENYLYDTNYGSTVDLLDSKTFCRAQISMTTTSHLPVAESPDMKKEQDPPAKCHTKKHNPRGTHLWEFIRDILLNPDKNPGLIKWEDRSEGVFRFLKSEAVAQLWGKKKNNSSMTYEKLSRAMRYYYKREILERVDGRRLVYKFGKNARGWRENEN
# Outline: as §1
# SPI1 = SPI1 (Homo sapiens, UniProt P17947 1-270); conditions: protein: recombinant; tags: N-terminal GST; dsDNA, one strand shown
# Outline: as §1
# SPIB = SPIB (Homo sapiens, UniProt Q01892 1-262); conditions: protein: recombinant; tags: N-terminal GST; dsDNA, one strand shown
# Chain of SPIB (Q01892 whole entry): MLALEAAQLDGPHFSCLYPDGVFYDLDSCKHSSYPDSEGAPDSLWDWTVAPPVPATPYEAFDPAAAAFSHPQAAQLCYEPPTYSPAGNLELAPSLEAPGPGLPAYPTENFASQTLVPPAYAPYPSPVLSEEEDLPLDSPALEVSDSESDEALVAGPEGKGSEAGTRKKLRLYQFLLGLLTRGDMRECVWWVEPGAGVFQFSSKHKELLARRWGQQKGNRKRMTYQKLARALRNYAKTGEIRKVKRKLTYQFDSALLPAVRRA
# Outline: as §1
# ELK3 = molecular target: T6, ELK3 (Homo sapiens, UniProt P41970 1-407); conditions: protein: recombinant; tags: N-terminal GST; dsDNA, one strand shown
# T6 sequence: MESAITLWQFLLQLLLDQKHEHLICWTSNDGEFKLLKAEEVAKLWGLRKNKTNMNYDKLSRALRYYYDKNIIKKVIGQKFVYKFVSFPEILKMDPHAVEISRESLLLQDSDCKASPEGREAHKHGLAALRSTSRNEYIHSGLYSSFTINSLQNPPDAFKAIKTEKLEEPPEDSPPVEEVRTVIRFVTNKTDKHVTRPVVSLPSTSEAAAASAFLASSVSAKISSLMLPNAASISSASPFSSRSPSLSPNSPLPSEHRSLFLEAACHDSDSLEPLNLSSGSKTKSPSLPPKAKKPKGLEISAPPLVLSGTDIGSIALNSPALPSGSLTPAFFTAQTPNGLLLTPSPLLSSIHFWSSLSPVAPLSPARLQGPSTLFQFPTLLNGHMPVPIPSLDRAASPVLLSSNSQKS
# Outline: as §1
# FEV = molecular target: T7, FEV (Homo sapiens, UniProt Q99581 1-238); conditions: protein: recombinant; tags: N-terminal GST; dsDNA, one strand shown
# T7 sequence: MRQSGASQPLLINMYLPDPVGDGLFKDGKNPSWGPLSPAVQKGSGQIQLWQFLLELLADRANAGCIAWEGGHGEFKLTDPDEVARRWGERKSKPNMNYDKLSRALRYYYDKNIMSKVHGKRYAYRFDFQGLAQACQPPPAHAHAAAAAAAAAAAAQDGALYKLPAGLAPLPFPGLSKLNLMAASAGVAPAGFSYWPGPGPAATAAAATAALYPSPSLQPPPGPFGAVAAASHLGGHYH
# Outline: as §1
# ETV5 = ETV5 (Homo sapiens, UniProt P41161 1-510); conditions: protein: recombinant; tags: N-terminal GST; dsDNA, one strand shown
# Chain of ETV5 (P41161 whole entry): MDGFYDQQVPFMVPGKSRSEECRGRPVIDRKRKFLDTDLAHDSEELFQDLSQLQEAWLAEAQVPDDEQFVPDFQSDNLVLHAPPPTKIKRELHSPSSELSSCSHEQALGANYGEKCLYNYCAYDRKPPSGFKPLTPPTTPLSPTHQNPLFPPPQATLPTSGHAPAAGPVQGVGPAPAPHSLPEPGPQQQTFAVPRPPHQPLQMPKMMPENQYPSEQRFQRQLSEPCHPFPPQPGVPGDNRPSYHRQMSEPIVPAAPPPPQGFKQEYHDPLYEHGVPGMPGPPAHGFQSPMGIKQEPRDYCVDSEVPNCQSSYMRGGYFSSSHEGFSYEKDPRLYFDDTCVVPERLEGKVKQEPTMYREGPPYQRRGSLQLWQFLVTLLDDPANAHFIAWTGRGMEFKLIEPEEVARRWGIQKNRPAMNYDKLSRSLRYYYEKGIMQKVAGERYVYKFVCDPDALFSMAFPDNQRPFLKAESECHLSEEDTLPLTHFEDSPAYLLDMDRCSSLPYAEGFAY
# Outline: as §1
# HSF1 = HSF1 (Homo sapiens, UniProt Q00613 1-529); conditions: protein: recombinant; tags: N-terminal GST; chain copies: 3; dsDNA, one strand shown
# Chain of HSF1 (Q00613 whole entry): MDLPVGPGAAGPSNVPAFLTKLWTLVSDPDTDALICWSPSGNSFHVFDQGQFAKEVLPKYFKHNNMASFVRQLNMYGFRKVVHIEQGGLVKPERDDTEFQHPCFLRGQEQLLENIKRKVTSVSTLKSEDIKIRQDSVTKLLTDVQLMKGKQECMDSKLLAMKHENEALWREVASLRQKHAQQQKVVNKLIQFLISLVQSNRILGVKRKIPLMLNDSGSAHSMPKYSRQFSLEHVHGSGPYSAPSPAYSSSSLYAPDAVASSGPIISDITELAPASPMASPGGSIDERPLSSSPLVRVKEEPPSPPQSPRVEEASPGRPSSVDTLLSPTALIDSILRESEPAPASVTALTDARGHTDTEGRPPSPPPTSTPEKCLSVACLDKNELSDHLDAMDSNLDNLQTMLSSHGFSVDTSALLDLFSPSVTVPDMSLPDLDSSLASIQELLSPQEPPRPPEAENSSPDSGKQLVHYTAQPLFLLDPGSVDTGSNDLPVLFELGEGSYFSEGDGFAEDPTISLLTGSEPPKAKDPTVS
# Outline: as §1
# SPIC = molecular target: T8, SPIC (Homo sapiens, UniProt Q8N5J4 1-248); conditions: protein: recombinant; tags: N-terminal GST; dsDNA, one strand shown
# T8 sequence: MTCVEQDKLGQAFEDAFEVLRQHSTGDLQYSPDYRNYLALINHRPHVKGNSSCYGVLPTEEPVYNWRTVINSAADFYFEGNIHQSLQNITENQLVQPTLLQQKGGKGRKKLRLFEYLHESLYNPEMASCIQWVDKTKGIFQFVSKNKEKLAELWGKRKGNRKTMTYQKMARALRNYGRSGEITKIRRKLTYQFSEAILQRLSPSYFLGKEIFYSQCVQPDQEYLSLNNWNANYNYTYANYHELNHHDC
# Outline: as §1
# ELF4 = ELF4 (Homo sapiens, UniProt Q99607 1-663); conditions: protein: recombinant; tags: N-terminal GST; dsDNA, one strand shown
# Chain of ELF4 (Q99607 whole entry): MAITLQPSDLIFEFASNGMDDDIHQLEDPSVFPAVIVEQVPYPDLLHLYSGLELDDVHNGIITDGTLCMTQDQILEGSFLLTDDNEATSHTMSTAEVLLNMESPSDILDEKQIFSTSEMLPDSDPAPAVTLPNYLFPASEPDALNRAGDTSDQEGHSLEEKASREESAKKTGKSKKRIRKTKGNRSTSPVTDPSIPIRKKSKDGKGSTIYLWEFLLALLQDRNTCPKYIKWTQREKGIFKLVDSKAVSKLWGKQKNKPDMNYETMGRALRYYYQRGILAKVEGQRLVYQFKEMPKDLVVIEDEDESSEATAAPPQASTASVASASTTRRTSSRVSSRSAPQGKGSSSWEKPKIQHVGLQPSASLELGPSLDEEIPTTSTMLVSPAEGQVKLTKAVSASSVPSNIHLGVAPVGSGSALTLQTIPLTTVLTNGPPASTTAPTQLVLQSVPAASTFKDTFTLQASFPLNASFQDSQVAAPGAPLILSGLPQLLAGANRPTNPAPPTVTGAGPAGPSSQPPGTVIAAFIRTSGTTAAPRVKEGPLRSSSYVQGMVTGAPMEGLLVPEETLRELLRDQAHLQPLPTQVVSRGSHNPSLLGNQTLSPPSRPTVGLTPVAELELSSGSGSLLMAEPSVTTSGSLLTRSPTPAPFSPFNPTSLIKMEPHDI
# Outline: as §1
# ELK4 = molecular target: T9, ELK4 (Homo sapiens, UniProt P28324-2 1-405); conditions: protein: recombinant; tags: N-terminal GST; dsDNA, one strand shown
# T9 sequence: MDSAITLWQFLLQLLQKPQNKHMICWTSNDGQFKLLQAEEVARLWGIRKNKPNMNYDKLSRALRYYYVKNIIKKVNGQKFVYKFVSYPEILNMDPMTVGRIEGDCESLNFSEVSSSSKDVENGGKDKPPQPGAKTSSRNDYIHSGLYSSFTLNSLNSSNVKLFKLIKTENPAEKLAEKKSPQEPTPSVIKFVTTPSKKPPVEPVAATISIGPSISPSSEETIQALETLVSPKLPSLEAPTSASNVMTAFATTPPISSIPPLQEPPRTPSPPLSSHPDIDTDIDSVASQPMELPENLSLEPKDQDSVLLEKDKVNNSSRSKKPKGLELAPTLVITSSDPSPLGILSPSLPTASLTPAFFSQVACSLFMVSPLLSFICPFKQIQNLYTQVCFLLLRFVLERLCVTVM
# Outline: as §1
# ETV2 = molecular target: T10, ETV2 (Homo sapiens, UniProt O00321 1-342); conditions: protein: recombinant; tags: N-terminal GST; dsDNA, one strand shown
# T10 sequence: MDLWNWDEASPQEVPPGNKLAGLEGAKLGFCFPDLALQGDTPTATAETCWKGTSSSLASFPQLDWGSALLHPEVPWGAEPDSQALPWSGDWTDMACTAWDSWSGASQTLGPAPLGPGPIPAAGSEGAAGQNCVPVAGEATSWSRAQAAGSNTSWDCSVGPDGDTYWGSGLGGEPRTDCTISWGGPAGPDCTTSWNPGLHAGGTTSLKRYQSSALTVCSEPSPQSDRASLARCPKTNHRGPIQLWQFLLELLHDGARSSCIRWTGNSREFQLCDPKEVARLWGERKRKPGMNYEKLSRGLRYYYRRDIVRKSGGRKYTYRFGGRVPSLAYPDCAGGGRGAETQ
# Outline: as §1
# ELF3 = molecular target: T11, ELF3 (Homo sapiens, UniProt P78545 1-371); conditions: protein: recombinant; tags: N-terminal GST; dsDNA, one strand shown
# T11 sequence: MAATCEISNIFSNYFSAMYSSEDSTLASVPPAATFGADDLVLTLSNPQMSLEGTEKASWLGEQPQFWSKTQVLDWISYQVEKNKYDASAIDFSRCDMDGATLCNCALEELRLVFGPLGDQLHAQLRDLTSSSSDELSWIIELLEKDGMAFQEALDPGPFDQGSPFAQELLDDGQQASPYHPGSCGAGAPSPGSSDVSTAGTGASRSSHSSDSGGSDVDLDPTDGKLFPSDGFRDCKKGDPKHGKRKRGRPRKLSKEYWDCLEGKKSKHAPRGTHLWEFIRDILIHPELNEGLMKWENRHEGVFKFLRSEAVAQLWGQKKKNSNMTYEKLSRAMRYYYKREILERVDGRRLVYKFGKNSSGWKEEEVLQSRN
# Outline: as §1
# CRX = CRX (Homo sapiens, UniProt O43186 1-299); conditions: protein: recombinant; tags: N-terminal GST; dsDNA, one strand shown
# Chain of CRX (O43186 whole entry): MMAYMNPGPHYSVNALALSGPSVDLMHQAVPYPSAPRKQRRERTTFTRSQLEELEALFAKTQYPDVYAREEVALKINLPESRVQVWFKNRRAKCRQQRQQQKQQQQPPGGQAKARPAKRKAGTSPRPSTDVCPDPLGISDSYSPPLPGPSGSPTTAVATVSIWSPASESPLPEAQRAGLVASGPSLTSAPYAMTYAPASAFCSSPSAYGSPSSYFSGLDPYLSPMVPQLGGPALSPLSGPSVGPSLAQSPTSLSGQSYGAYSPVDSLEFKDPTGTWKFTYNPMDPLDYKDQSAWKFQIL
# Outline: as §1
# ETV1 = ETV1 (Homo sapiens, UniProt P50549 1-477); conditions: protein: recombinant; tags: N-terminal GST; dsDNA, one strand shown
# Chain of ETV1 (P50549 whole entry): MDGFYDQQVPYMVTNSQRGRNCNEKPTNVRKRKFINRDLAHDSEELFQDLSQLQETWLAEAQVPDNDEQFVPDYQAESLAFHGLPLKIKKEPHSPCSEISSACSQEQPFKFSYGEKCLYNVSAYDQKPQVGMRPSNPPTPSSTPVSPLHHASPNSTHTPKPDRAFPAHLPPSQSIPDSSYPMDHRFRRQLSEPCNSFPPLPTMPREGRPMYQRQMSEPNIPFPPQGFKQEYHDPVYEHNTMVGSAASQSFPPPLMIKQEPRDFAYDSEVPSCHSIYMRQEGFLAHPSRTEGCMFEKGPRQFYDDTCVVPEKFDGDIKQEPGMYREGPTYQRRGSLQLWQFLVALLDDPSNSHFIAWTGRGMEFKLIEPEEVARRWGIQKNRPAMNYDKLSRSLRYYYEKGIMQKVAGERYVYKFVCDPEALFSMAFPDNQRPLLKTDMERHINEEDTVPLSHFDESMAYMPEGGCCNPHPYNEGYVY
# Outline: as §1
sequence,measurement,setting,value
AAACGC,binding signal,FLI1,"1.24 fold enrichment (6-mer frequency, TF over GST control)"
same,binding signal,ELK1,"1.17 fold enrichment (6-mer frequency, TF over GST control)"
same,binding signal,GABPA,"1.28 fold enrichment (6-mer frequency, TF over GST control)"
same,binding signal,ERG,"1.34 fold enrichment (6-mer frequency, TF over GST control)"
same,binding signal,ELF1,"1.27 fold enrichment (6-mer frequency, TF over GST control)"
same,binding signal,EHF,"1.25 fold enrichment (6-mer frequency, TF over GST control)"
same,binding signal,SPI1,"1.22 fold enrichment (6-mer frequency, TF over GST control)"
same,binding signal,SPIB,"1.22 fold enrichment (6-mer frequency, TF over GST control)"
same,binding signal,ELK3,"1.15 fold enrichment (6-mer frequency, TF over GST control)"
same,binding signal,FEV,"1.21 fold enrichment (6-mer frequency, TF over GST control)"
same,binding signal,ETV5,"1.28 fold enrichment (6-mer frequency, TF over GST control)"
same,binding signal,HSF1,"1.05 fold enrichment (6-mer frequency, TF over GST control)"
same,binding signal,SPIC,"1.29 fold enrichment (6-mer frequency, TF over GST control)"
same,binding signal,ELF4,"1.2 fold enrichment (6-mer frequency, TF over GST control)"
same,binding signal,ELK4,"1.27 fold enrichment (6-mer frequency, TF over GST control)"
same,binding signal,ETV2,"1.38 fold enrichment (6-mer frequency, TF over GST control)"
same,binding signal,ELF3,"1.21 fold enrichment (6-mer frequency, TF over GST control)"
same,binding signal,CRX,"1.04 fold enrichment (6-mer frequency, TF over GST control)"
same,binding signal,ETV1,"1.31 fold enrichment (6-mer frequency, TF over GST control)"
